A short description of test [1]: ATG_CRE_CIS: Attagene CIS-FACTORIAL HepG2 Assay for human cAMP Responsive Element (CRE) binding protein 3 (AID 2282926). As to conditions: HepG2 CRE cis-reporter, Attagene multiplexed mRNA; actives raise or lower the signal. A digest of the protocol:
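HepG2 cells transiently transfected with cis-element-driven multiple reporter transcription units; CRE reporter mRNA measured 24 h after dosing by RT-PCR, 6-FAM labelling, HpaI digestion and capillary electrophoresis. Bidirectional fit versus DMSO baseline.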

The target in test [2] is CCAAT/enhancer-binding protein beta (Homo sapiens) (UniProt P17676). The experiment in a line: ATG_C_EBP_CIS: Attagene CIS-FACTORIAL HepG2 Assay for human CCAAT/Enhancer Binding Protein (C/EBP) beta (AID 2282927). As to conditions: HepG2 Attagene cis-factorial transcription factor reporter; actives raise or lower the signal. The method in brief:
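Changes in reporter mRNA, rather than exogenous chimeric receptor activity, reflect native C/EBP signalling in transfected HepG2 cells dosed for 24 h; transcripts are detected by RT-PCR and capillary electrophoresis.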

A short description of test [3]: ATG_CMV_CIS: Attagene CIS-FACTORIAL HepG2 Assay for human CMV (Internal Marker) (AID 2282928).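 Also: endpoint acts as a background internal control marker rather than a target.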 As to conditions: HepG2 CMV promoter reporter, transcription factor profiling; actives raise or lower the signal. The method in brief: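 After transient transfection of HepG2 with reporter transcription units driven by cis-regulatory promoters, cells receive test chemical for 24 h. Labeled reporter amplicons, digested with HpaI, are sized and quantified by capillary electrophoresis against DMSO.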

A short description of test [4]: ATG_DR4_LXR_CIS: Attagene CIS-FACTORIAL HepG2 Assay for human Liver X Receptor (LXR), DR4 submotif (AID 2282929). As to conditions: HepG2 Attagene DR4 cis-reporter, mRNA transcription; actives raise or lower the signal. The method in brief: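 Endogenous factor activity at a DR4 cis-element is read as reporter mRNA in transiently transfected HepG2 cells. Exposure lasts 24 h; transcripts are amplified, fluorescently labelled and sized by capillary electrophoresis, with DMSO as baseline.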

Test [5] concerns the target Aryl hydrocarbon receptor (Homo sapiens) (UniProt P35869). The test is described as follows: ATG_Ahr_CIS: Attagene CIS-FACTORIAL HepG2 Assay for human Aryl Hydrocarbon Receptor (Ahr) (AID 2282930). To be noted: HepG2 AhR cis-factorial reporter transcription; actives raise or lower the signal. A digest of the protocol: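 HepG2, transient MRTU (cis) transfection, 24 h exposure. RNA → cDNA → PCR → 6-FAM primer extension → HpaI 2 h 37 C → CE. Fit: bidirectional, DMSO baseline.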

The nature of test [6]: ATG_AP_1_CIS: Attagene CIS-FACTORIAL HepG2 Assay for human Activator Protein 1 (AP-1) (AID 2282931). To be noted: HepG2 Attagene cis-factorial AP-1 reporter mRNA; actives raise or lower the signal. A digest of the protocol:
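Fluorescence of labelled PCR fragments separated by capillary electrophoresis gives reporter mRNA levels. HepG2 with transfected cis-regulated reporter units, 24 h exposure; DMSO serves as baseline for bidirectional curve fits.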

Test [7] in a line: ATG_AP_2_CIS: Attagene CIS-FACTORIAL HepG2 Assay for human Activator Protein 2 (AP-2) (AID 2282932). To be noted: HepG2 AP-2 cis-reporter, Attagene transcription factor profiling; actives raise or lower the signal. The method in brief: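 HepG2, transient MRTU transfection, cis-regulated reporters; 24 h compound exposure; RNA isolated, RT-PCR, 6-FAM labelling, HpaI digest, CE fluorescence. DMSO = negative control/baseline, bidirectional fit.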

Test [8] can be described thus: ATG_BRE_CIS: Attagene CIS-FACTORIAL HepG2 Assay for human Bone Morphogenetic Protein (BMP) Response Element (BRE) (AID 2282933). To be noted: HepG2 BMP response element reporter, Attagene transcription factor profiling; actives raise or lower the signal. The method in brief: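 After a 24 h chemical treatment, transiently transfected HepG2 cells were lysed for RNA; reporter transcripts were quantified by fluorescent RT-PCR and capillary electrophoresis, normalised to DMSO.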

The target of test [9] is Retinoic acid receptor alpha (Homo sapiens) (UniProt P10276). The experiment in a line: ATG_DR5_RAR_CIS: Attagene CIS-FACTORIAL HepG2 Assay for human Retinoic Acid Receptor Alpha (RARE), DR5 submotif (AID 2282934). As to conditions: HepG2 Attagene cis-factorial RARE DR5 reporter, mRNA; actives raise or lower the signal. A digest of the protocol: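 HepG2, transient cis-reporter transfection, 24 h exposure. mRNA readout: RT-PCR, FAM label, HpaI cut, capillary electrophoresis. DMSO baseline, gain/loss fitting.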

Activity calls are given as the source filed them. The calls were made as follows: active = hit-call score of the fitted dose curve at least 0.9, where 1 is the maximum; inactive = score below 0.9.

Aryl hydrocarbon receptor (Homo sapiens), sequence (P35869 whole entry, looked up): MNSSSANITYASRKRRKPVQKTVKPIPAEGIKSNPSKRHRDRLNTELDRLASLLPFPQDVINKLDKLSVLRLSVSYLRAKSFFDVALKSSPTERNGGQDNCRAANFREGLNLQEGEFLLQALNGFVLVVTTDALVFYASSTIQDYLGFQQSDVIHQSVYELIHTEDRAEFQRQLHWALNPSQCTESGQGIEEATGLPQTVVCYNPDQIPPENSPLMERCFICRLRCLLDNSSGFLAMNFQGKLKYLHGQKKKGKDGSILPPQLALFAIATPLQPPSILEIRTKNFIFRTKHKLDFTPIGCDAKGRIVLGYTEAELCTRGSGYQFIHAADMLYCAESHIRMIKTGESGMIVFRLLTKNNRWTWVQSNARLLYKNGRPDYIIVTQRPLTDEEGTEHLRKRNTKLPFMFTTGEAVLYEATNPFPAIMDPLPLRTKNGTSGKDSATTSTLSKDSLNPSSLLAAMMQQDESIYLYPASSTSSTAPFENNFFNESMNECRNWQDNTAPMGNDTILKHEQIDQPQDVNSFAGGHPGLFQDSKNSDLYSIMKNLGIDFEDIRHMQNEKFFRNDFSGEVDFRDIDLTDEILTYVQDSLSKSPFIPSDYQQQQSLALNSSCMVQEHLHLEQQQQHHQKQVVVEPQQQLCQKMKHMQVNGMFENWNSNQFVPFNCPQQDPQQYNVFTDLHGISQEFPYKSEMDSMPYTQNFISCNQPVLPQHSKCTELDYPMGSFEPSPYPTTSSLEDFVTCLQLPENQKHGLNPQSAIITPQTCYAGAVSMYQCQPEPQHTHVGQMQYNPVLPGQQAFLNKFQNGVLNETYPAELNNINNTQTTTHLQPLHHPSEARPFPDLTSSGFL
Retinoic acid receptor alpha (Homo sapiens), sequence (P10276 whole entry, looked up): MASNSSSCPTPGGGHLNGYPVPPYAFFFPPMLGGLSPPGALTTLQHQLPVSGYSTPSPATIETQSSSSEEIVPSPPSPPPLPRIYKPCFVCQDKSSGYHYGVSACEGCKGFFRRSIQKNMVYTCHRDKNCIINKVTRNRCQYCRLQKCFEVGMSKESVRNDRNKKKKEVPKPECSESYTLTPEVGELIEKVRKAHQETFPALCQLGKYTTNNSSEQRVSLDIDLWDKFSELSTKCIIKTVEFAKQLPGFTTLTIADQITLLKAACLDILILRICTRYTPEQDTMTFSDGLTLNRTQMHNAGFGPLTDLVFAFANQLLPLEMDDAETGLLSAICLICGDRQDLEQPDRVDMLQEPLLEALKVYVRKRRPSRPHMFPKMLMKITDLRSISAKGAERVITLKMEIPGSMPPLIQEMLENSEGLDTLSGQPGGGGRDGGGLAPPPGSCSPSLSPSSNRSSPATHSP
CCAAT/enhancer-binding protein beta (Homo sapiens), sequence (P17676 whole entry, looked up): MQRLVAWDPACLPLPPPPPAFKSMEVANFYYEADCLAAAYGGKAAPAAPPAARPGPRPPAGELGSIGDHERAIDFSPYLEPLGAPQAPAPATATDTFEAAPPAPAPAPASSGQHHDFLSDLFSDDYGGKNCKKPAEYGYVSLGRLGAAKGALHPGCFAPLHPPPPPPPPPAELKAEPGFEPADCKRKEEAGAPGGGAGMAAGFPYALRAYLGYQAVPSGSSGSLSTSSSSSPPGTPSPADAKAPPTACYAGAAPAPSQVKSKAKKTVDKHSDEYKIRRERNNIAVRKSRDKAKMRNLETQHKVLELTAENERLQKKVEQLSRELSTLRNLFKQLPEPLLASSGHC

Turning to `CCC(C)C1CCCCC1=O` (configuration not stated), the outcome in test [1], in test [2], in [3], in test [4], in [5] and in test [6] was inactive. The molecule was classed as inactive in [7], in test [8] and in [9].
By AC50 is commonly meant the midpoint of the concentration-response curve, whichever way the signal moves. `CCC(C)(C)c1cc(O)c(C(C)(C)CC)cc1O`: the AC50 was 5.39 µM (active) in test [1], 19.8 µM (active) in test [2], 54.3 µM (active) in test [3] and 26.7 µM (active) in test [4]. The result in test [5], in test [6], in test [7] and in test [8] was inactive.
With `CCOC(=O)COC(=O)c1ccccc1C(=O)OCC`, the molecule was classed as inactive in test [1], in [2], in test [3], in [4], in test [5] and in [6]. Besides, the call in test [7] and in test [8] was inactive.
Consider `CCCCCCOC(C)=O`, for which the result in test [1], in [2], in [3], in test [4], in [5] and in [6] was inactive. Moreover, the result in test [7] and in test [8] was inactive.
For `OCCN1CCOCC1`, the molecule was classed as inactive in test [1], in [2], in test [3], in test [4], in [5] and in test [6]. Further, the outcome in test [7], in test [8] and in test [9] was inactive.
As for `NC(=O)NC(N)=O`, the call in test [1], in test [2], in [3], in [4], in test [5] and in test [6] was inactive. In addition, the molecule was called inactive in test [7], in [8] and in test [9].
As to `CCCc1ccc(N)cc1`, the molecule was classed as inactive in test [1], in [2], in test [3], in [4], in [5] and in test [6]. Besides, the molecule was called inactive in test [7] and in [8].
With `O=C1CCC(=O)N1`, the outcome in [1], in test [2], in test [3], in [4], in [5] and in [6] was inactive. Also, the molecule was called inactive in test [7] and in test [8].
Take `CC1=CC(O)CC(C)(C)C1` (configuration not stated): the call in test [1], in test [2], in test [3], in [4], in test [6] and in test [7] was inactive. The outcome in test [8] and in [9] was inactive. For the same molecule, the AC50 in test [5] was 44.9 µM (active).
As for `C=C(C)C(N)=O`, the outcome in test [1], in [2], in test [3], in [4], in test [5] and in [6] was inactive. Also, the result in [7], in [8] and in [9] was inactive.
Take `CCCCCCCC1CCCC1=O` (configuration not stated): the outcome in test [1], in [2], in test [3], in [4], in [5] and in test [6] was inactive. For the same molecule, the molecule was classed as inactive in test [7], in test [8] and in [9].
Consider `c1ccc(Sc2ccccc2)cc1`, for which the outcome in test [1], in [2], in [3], in test [4], in [5] and in test [6] was inactive. Moreover, the molecule was classed as inactive in test [7], in [8] and in test [9].
Regarding `O=[N+]([O-])c1cc(N(CCO)CCO)ccc1NCCO`, the result in test [1], in test [2], in test [3], in [4], in test [5] and in [6] was inactive. Moreover, the call in [7], in test [8] and in test [9] was inactive.

For the origin of these results see PubChem BioAssay (EPA / NIEHS).
